High-throughput results (PubChem)
Hsp90 Hop PPI – qHTS Assay for Disrupters of an Hsp90 Co-Chaperone Interaction. AlphaScreen TPR2A-His6 binding biotin-Hsp90 C-terminal peptide. Potency, µM (doses to about 57 µM), for the others: at the top dose activity change, negative = inhibition. hit rate 0.44% among 71,000; active means well fitted curve in either direction with a large enough effect; inconclusive means small, poorly fitted or top-dose-only effect, or another doubt; further: potency means the concentration at half of the fitted maximal effect; on the % scale 0 is the no-effect control and ±100 the full control effect
CRE Fsk mod – Cell signaling CRE-BLA (Fsk stim). CHO CRE-bla reporter (cAMP response element driving beta-lactamase), forskolin EC10, beta-lactamase ratio. Potency, µM (top dose mostly 38.2 µM), for inactives: top-dose activity change, negative = inhibition, usual class: activators. hit rate 2.5% among 71,000; active means well fitted activation curve with a large enough effect in the signal ratio, with a control signal flat, not every such curve was filed as active; inconclusive means small, poorly fitted or top-dose-only effect, or effect the other way, or a change in a side signal; the % refers to the signal ratio; further: potency means the concentration at half of the fitted maximal effect; % of control where 0% means no effect
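Forskolin analogue NKH 477 at EC10 stimulated CRE-driven beta-lactamase in CHO cells alongside compound dilution series. Beta-lactamase was measured with CCF4, excitation 405 nm, emission ratio 460/530 nm.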
HEK293 cAMP ctrl – qHTS Assay for Agonists of the Thyroid Stimulating Hormone Receptor: Activators of Intracellular cAMP Concentrations in Parental HEK 293 | hit rate 2.5% among 73,000 | Potency, µM (series often up to 57.1 µM), for inactives: at the highest dose activation, most hits filed as activators | parental HEK293 CNG cAMP sensor, membrane potential fluorescence; further: potency means the concentration at half of the fitted maximal effect; % of control where 0% means no effect; nearly all actives have a fitted effect of over 55% in size
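Parental HEK 293 cells stably expressing a modified CNG channel (no TSHR) report cAMP rise as membrane depolarization. Membrane potential dye with 100 uM RO 20-1724 was loaded for 60 min at room temperature, then compound added for 30 min; fluorescence read at 590 nm.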
TSHR agonist – qHTS Assay for Agonists of the Thyroid Stimulating Hormone Receptor. Thyrotropin receptor (Homo sapiens), P16473. HEK293-CNG-TSHR cells (CNG channel as cAMP sensor), membrane potential dye, cAMP. Potency, µM (highest dose often 57.1 µM), without a hit: at the highest dose activation, usual class: activators. hit rate 0.48% among 73,000. AID 926, 2007; active means well fitted activation curve with a large enough effect in the main read-out, with a control signal flat, not every such curve was filed as active; inconclusive means small, poorly fitted or top-dose-only effect, or a change in a side signal; inactive means no such curve, though single readings can be large or run the other way; % of control where 0% means no effect;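 further: the control signal comes from parental cells without the receptor; potency means the concentration at half of the fitted maximal effect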
Target sequence (P16473 whole entry, looked up): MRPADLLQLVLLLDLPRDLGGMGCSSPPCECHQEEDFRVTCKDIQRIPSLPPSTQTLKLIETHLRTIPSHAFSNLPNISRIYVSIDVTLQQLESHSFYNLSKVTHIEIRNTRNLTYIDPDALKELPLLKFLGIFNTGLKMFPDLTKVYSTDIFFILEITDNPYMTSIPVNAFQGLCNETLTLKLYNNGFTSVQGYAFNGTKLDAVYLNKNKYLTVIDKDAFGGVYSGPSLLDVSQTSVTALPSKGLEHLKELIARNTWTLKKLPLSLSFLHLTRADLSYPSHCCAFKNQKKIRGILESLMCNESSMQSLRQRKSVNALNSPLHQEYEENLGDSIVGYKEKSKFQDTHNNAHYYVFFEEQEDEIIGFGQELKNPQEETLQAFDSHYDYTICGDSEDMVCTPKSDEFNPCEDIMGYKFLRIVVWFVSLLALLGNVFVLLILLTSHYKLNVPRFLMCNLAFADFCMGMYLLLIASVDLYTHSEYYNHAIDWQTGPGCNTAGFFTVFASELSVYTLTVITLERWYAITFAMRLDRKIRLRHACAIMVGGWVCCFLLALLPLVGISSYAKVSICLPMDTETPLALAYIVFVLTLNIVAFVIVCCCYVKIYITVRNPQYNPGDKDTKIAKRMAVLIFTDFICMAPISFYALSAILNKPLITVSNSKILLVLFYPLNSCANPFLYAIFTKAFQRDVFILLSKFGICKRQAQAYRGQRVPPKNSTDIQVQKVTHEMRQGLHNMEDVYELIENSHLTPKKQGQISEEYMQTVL
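HEK 293 cells stably expressing TSHR and a cAMP-gated CNG channel; parental CNG-only cells as counterscreen. Cells preloaded 60 min with membrane potential dye plus 100 uM RO 20-1724, then compound 30 min; fluorescence read at 590 nm.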
IkB signaling – IkB Signaling; ABC-DLBCL IkBa-CBG/CBR dual luciferase ratio, 4 h; response scale: scaled: untreated 0%, proteasome inhibitor 100%; Potency, µM (doses to about 57.1 µM), inactives show at the top dose IkBa stabilization activation; hit rate 0.04% among 110,000; AID 445, 2006; active means well fitted curve in the direction sought with a large enough effect in the signal ratio, not every such curve was filed as active; inconclusive means small, poorly fitted or top-dose-only effect, or a change in a side signal; the % refers to the signal ratio;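 further: potency means the concentration at half of the fitted maximal effect; the direction sought is a rising ratio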
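Luminescence ratio of IκBα-fused green versus native red beetle luciferase in OCI-Ly3 cells, 4 h post-doxycycline with compound; red signal alone, scaled from basal (0%) to zero light (-100%), flagged nonspecific or cytotoxic effects.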
CHO via 24h – Cell Viability - CRE-beta lactamase CHO cell - 24 hr assay | shares compounds with CRE Fsk mod | activity, negative = viability loss, % at 46.1 µM | 120 tested, under 10 active | CRE-bla CHO viability, ATP luminescence, 24 h
CHO via 40h – Cell Viability - CRE-beta lactamase CHO cell - 40 hr assay; AID 906, 2007; CRE-bla CHO viability, ATP luminescence, 40 h; Potency, µM, inactives show max response, usual class: inhibitors; shares compounds with CRE Fsk mod; 120 tested, under 10 active
CRE-luc potent – Confirmation Concentration-Response Assay for Cell signaling CRE-BLA (Fsk stim) - HEK293 CREB Luciferase. shares compounds with CRE Fsk mod. HEK293 CRE-luc2P, NKH477 EC10 potentiation, luminescence, 4 h. Potency, µM (titrated, usually from 38.3 µM), without a hit: top-dose activity, positive = activation, usual class: activators. hit rate 80% among 120. AID 907, 2007
HEK293 cAMP cnt – Confirmation Concentration-Response Assay for Agonists of the Thyroid Stimulating Hormone Receptor: Activators of Intracellular cAMP Concentrations in Parental HEK 293; parental HEK293 CNG biosensor, cAMP membrane potential fluorescence; AID 953, 2007; 150 tested, under 10 active; activity change, negative = inhibition, % at 32.9 µM; shares compounds with TSHR agonist
* = called active by the depositor; ? = inconclusive; · = no result given; [ ] = another dose, or the depositor's remark. Only some compounds are listed: those with a hit (about 3.5% of all), similar ones and a draw of the others. Unless noted, the call rests on the fitted dose curve; in most records, active means well fitted curve in the direction sought with a large enough effect; inconclusive means small, poorly fitted or top-dose-only effect, or another doubt; inactive means no such curve, though single readings can be large; an effect the other way counts as inactive or inconclusive.

SMILES | Hsp90 Hop PPI | CRE Fsk mod | HEK293 cAMP ctrl | TSHR agonist | IkB signaling | CHO via 24h | CHO via 40h | CRE-luc potent | others
CC[C@]1(O)C[C@@H]2CN(CCc3c([nH]c4ccccc34)[C@](C(=O)OC)(c3cc4c(cc3OC)N(C)[C@H]3[C@](O)(C(=O)OC)[C@@H](C(=O)OC)[C@@]5(CC)C=CCN6CC[C@@]43[C@@H]65)C2)C1 | -5% | 0.25µM* | 6% | 5% | 1% | ? | ? | -1%
c1cnc(N2CCN(c3nc4ccccc4n4cnnc34)CC2)nc1 | -2% | 2.5µM* | -3% | · | -3% | -19 | ? | 7.9µM*
O=C(NCc1cccc2ccccc12)[C@H]1C[C@@H]1[C@H](NP(=O)(c1ccccc1)c1ccccc1)c1ccccc1 | -11% | -14% | ? | ? | · | · | · | ·
Cn1c(/C(C#N)=C/Nc2ccccn2)nc2ccccc21 | · | · | · | · | · | 6 | -12% | 13µM*
CCn1c2ccccc2c2nnc(SCc3cc(=O)n4ccsc4n3)nc21 | 0% | 1µM* | -1% | 2%[11.4 µM] | -3% | -15 | ? | 5µM*
CN(C)c1nc(N(C)C)nc(N(C)C)n1 | ? | 6%[17.1 µM] | 1%[25.6 µM] | 0%[25.6 µM] | 0%[25.6 µM] | 3 | -3% | ?
COc1ccccc1-c1nccc(N2CCN(C)CC2)n1 | -6% | -12% | 28% | 26% | 1%[11.4 µM] | · | · | ·
Cc1ccc(C)c(N(C(=O)Cn2nnc(-c3cccs3)n2)C(C(=O)NC2CC2)c2ccc(C)o2)c1 (stereo not drawn) | -2% | 4% | 28% | 7.9µM* | 6% | · | · | · | HEK293 cAMP cnt=?
Cc1nc(SCc2nc3ccccc3[nH]2)c2oc3ccccc3c2n1 | ? | 0.016µM* | 16% | 20% | ? | 16 | 2% | 1µM*
CCC(C)(C)n1nnnc1CN(Cc1ccco1)Cc1cc2cc3c(cc2[nH]c1=O)OCO3 | -16% | 9% | 12% | 25µM* | ? | · | · | · | HEK293 cAMP cnt=-12
COc1ccc2[nH]c(=O)c(CN(Cc3ccco3)Cc3nnnn3Cc3ccccc3)cc2c1 | -4% | -11% | -8% | 11% | 4% | · | · | ·
CCOC(=O)c1c(S(=O)(=O)N2CCCC(C(=O)N(C)Cc3ccccc3)C2)c(C)n(C)c1C (stereo not drawn) | · | · | · | · | -4% | · | · | ·
CCN(c1ccccc1)S(=O)(=O)c1ccc(Oc2ccc(-n3ccnc3)cc2)nc1 | -13% | -1% | 20% | 25µM* | ? | · | · | · | HEK293 cAMP cnt=-2
COc1ccc(N(CC(=O)O)N=O)cc1 | -3%[11 µM] | 16%[7.6 µM] | -4%[11.4 µM] | -1%[11.4 µM] | -1%[11.4 µM] | · | · | ·
O=S(=O)(c1ccccc1)c1nc(-c2ccco2)oc1NCc1ccco1 | -10% | -1% | 16% | 18% | 3% | · | · | ·
S=C(NC1CCCCC1)NC1CCCCC1 | ? | 1% | 23% | 5% | -1% | · | · | ·
Fc1ccc(CSc2ncnc3c2oc2ccccc23)cc1 | 6% | 1µM* | ? | ? | -2% | 7 | -21% | 7.9µM*
COC(=O)c1ccc(CSc2ccc3nnc(-c4ccc(OC)c(OC)c4)n3n2)o1 | -3% | 1.6µM* | 10% | 22%[11.4 µM] | -1% | -20 | -28% | 2µM*
O=C(CSc1ncnc2c1oc1ccccc12)c1cccs1 | 2% | ? | 14% | 16% | -1% | -4 | -11% | 1.3µM*
O=C(CSc1nnc(-c2ccccc2)n1Cc1ccco1)Nc1ccc2c(c1)OCCO2 | -8% | -11% | 28% | 20µM* | ? | · | · | · | HEK293 cAMP cnt=-7
O=C1C=CC(=O)c2c1ccc1c2ccc2ccccc21 | -27%[26 µM] | 5%[17.1 µM] | 1%[25.6 µM] | -18%[25.6 µM] | ? | · | · | ·
CC(C)C(=O)N[C@H]1CCCN1C(=O)/C=C\c1ccccc1 | · | · | 1%[11.4 µM] | 3%[11.4 µM] | · | · | · | ·
COc1ccc(/C(O)=C(\C#N)c2nc3ccccc3n2C)cc1OC | ? | 5µM* | ? | ? | 8% | -9 | -19% | 4.5µM*
O=C1c2oc3ccccc3c(=O)c2C(c2ccc(Br)cc2)N1c1ccccn1 (stereo not drawn) | · | · | · | · | -2% | · | · | ·
O=C(NCCc1ccccc1)c1ccc(-n2cnnn2)cc1 | -4% | -8% | -4% | -1% | -1% | · | · | ·
SMILES | Hsp90 Hop PPI | CRE Fsk mod | HEK293 cAMP ctrl | TSHR agonist | IkB signaling | CHO via 24h | CHO via 40h | CRE-luc potent | others
Cc1ccccc1N1CCN(c2ncnc3c2cnn3Cc2ccc(Cl)cc2)CC1 | 25% | 3% | 18% | · | 0% | · | · | · | HEK293 cAMP cnt=?
c1ccc2[nH]c(CSc3ncnc4c3oc3ccccc34)nc2c1 | -7% | ? | ? | ? | ? | -18 | ? | 0.79µM*
CCOCC(=O)N1CCc2ccccc21 | -1% | -8% | 3% | -1% | 2% | · | · | ·
Cc1ccccc1NC(=O)N1C2CCCC1CC(NC(=O)C1CC1)C2 (stereo not drawn) | -3% | 1% | 1% | 6% | 0% | · | · | · | HEK293 cAMP cnt=20[25.6 µM]
Nc1nc(CSCc2ccccc2)nc(N2CCOCC2)n1 | -15% | 26% | 12% | 5% | -1% | 3 | -12% | 2.8µM*
Cc1cc2c(c(=O)n1CCc1ccccc1)C(C(C)C)C(C#N)=C(N)O2 (stereo not drawn) | 4% | 16% | 7% | 14% | -1% | · | · | ·
CC(C)CC(=O)Nc1cccc(-c2cn3ccsc3n2)c1 | -9% | 31% | 0% | 16µM* | 0% | · | · | · | HEK293 cAMP cnt=-9
CCN(CC)C(=O)Cn1cc(SCC(=O)Nc2ccccc2F)c2ccccc21 | · | · | · | · | 9% | · | · | ·
O=c1c2ccccc2ncn1-c1ccc2c(c1)OCCO2 | · | · | 7% | 6% | · | · | · | · | HEK293 cAMP cnt=6[25.6 µM]
CCOC(=O)c1cccc(NC(=O)CSc2nc3ccccc3c(=O)n2CC)c1 | -18% | 16% | ? | ? | 1% | · | · | ·
COc1ccc(CNc2nc3nc(C)cc(C)n3n2)cc1OC | -1% | ? | -3% | 6% | -1% | · | · | ·
O=C(Nc1ccccc1Cl)N1CCN(c2ccc3nnc(-c4ccccc4)n3n2)CC1 | -2% | -9% | 3% | -1% | -1% | · | · | ·
